These results are taken from PubChem BioAssay AID819 (Columbia University Molecular Screening Center, 2007).

SMILES strings stand for the structures. Screen size: about 94,000 compounds; about 280 (0.3%) were called active.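 The calls were made as follows: active = activation above 40%, about the mean plus 3 SD, also judged a hit on visual image review; inconclusive = activation above 40% but not a hit on visual review; inactive = activation not above 40% and no visual hit.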 For the sample, actives were picked, then their nearest neighbours and some compounds at random.

A short description of the assay: enhancers of NFkB p65 translocation in HUVEC – imaging, IL-1B stimulus, high-content imaging, primary screen (AID 819).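 Also: percent activation is computed from the nuclear over cytoplasmic p65 intensity ratio.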 Conditions: HUVEC IL-1B NFkB p65 nuclear translocation imaging; at 2 µM; active compounds read high.
With `Cc1cccc(-c2nc3c(c(SCC(=O)N4CCOCC4)n2)CCCC3)c1`, the activation is 16.6% (inactive).

In the case of `O=C(Nc1cc2ccccc2oc1=O)C1CCCCC1`, the activation is -8.41% (inactive).

Turning to `CCn1c(COc2ccc(OC)cc2)nnc1SCC(=O)Nc1cc(OC)ccc1OC`, the activation is 4.96% (inactive).

For `CCOC(=O)c1c(NC(=O)CSc2nnc(CNc3ccc(C)cc3C)o2)sc(C)c1C`, the activation was 13.4% (inactive).

Turning to `COc1ccc(OCC(=O)NNC(=O)c2ccc(-c3ccccc3)cc2)cc1`, the activation was 21.4% (inactive).

In the case of `O=C(OCc1cn(-c2ccc(Cl)c(Cl)c2)nn1)c1ccccc1Cl`, the activation is 12.2% (inactive).

For the molecule `CC1=NC2(CCCc3c2no[n+]3[O-])N(O)C1(C)C` (stereo not given), the activation is 168% (active).

For the molecule `COc1ccccc1CSc1nc2ccccc2[nH]1`, the activation is 0.73% (inactive).

For `COC(=O)c1ccc(OCC(=O)NC(C)(C)C)cc1`, the activation was -5.58% (inactive).

Regarding `CN(C)/C=C/C(=O)c1ccccc1F`, the activation is -2.94% (inactive).

Turning to `CC(C)c1ccc(N2CCN(C(=O)c3ccccc3NC(=O)/C=C(\C(=O)O)c3ccccc3)CC2)cc1`, the activation is 24.1% (inactive).

In the case of `CCOC(=O)/C(=C\c1ccc([N+](=O)[O-])cc1)C(=O)c1cc(C(C)=O)c(Nc2ccccc2)s1`, the activation is -4.36% (inactive).

Take `CCOC(=O)NNC(=O)c1ccc(Cl)cc1`: the activation is -2.19% (inactive).

For the molecule `Cc1ccc(OCC(=O)Nc2cccc3c2CCCC3)cc1C`, the activation is 13.2% (inactive).

`O=C(Nc1ccc(Cl)cc1)OCc1cc(-c2ccccc2)on1`: the activation is 15.4% (inactive).

For the molecule `Cc1[nH][nH]c(=O)c1N=Nc1ccccc1`, the activation is 19.6% (inactive).

As for `COc1ccccc1NC(=O)c1ccc2nc(N3C(=O)CCC3=O)sc2c1`, the activation is 11.6% (inactive).

For the molecule `CCCCn1c(=S)[nH]c2cc(S(=O)(=O)N3CCCCC3)ccc21`, the activation was 6.8% (inactive).

With `CC(=O)c1cnn(-c2cc(Oc3ccc(F)cc3)ncn2)c1C`, the activation is 10.6% (inactive).

Regarding `Cc1nnc(SCC(=O)NC(=O)NC2CCCC2)n1N`, the activation was -1.65% (inactive).

Take `Cc1cc(-c2ccccc2)n2nc(C)c(-c3ccccc3)c2n1`: the activation is -2.27% (inactive).

Regarding `COc1ccc(C(=O)n2nc(-c3ccc(C)cc3)nc2N)cc1OC`, the activation was -6.6% (inactive).

As for `CCOC(=O)C1=C(c2ccccc2)N=C2SCC(=O)N2C1c1ccc(O)c(OC)c1` (stereo not given), the activation is 22.6% (inactive).

Consider `CCOc1ccccc1/C=c1\sc2nc(-c3ccco3)nn2c1=O`, for which the activation is 53.9% (active).

With `CN(CC#CCC(c1ccccc1)c1ccccc1)C(C)(C)C`, the activation was 6.49% (inactive).

As for `Brc1cnc(N2CCCC2)nc1N1CCCCC1`, the activation is 41.1% (active).

For `Cc1cc(C)n(-c2c(F)c(F)c(COC(=O)c3ccccc3)c(F)c2F)n1`, the activation was 17.9% (inactive).

Regarding `COc1ccc(NC(=O)CSc2nc(N)c(-c3ccccc3)c(=O)[nH]2)cc1`, the activation is 8.34% (inactive).

`CCOC(=O)C1=C(CN2CCc3ccccc32)NC(=O)NC1c1cc(C)ccc1C` (stereo not given): the activation was 3.45% (inactive).

As to `O=c1nc2s/c(=C\c3ccco3)c(=O)n2nc1Cc1ccccc1`, the activation is 10.3% (inactive).

In the case of `COC(=O)CNC(=O)c1ccccc1[N+](=O)[O-]`, the activation was 2.74% (inactive).

Consider `COCc1cc(C(C)=O)ccc1OC`, for which the activation was 2.42% (inactive).

As to `O=[N+]([O-])c1ccccc1OCCCCN1CCCCC1`, the activation was -1.68% (inactive).

Take `O=C(NC1CCCCC1)c1cc([N+](=O)[O-])ccc1N1CCOCC1`: the activation is -1.25% (inactive).

On to `Cc1ccc(NC(=S)N/N=C2/CCCc3c(C)cc(C)cc32)cc1`, for which the activation was 10.5% (inactive).

Consider `O=C1OC(c2ccc(Cl)cc2)=N/C1=C\c1cccnc1`, for which the activation is 34.5% (inactive).

For `CN1CC(c2ccccc2)C2(COc3ccccc3C2=O)C12C(=O)Nc1ccccc12` (stereo not given), the activation was 0.22% (inactive).

As for `COC(=O)c1cccc(-n2[nH]nnc2=S)c1`, the activation is -3.54% (inactive).

As to `CCC(C)n1c(-c2cc(OC)c(OC)c(OC)c2)nc2nc3ccccc3nc21` (stereo not given), the activation was 6.63% (inactive).

As for `Cc1nc2c(-c3ccc(F)cc3)c(C)nn2c(C)c1CCC(=O)NCc1ccco1`, the activation was -8.14% (inactive).

Regarding `CC1CCc2c(c3ccccc3[nH]c2=O)O1` (stereo not given), the activation was -2.19% (inactive).

Take `Cc1cc(OC(=O)c2c(Cl)cccc2Cl)nc(C)n1`: the activation was 23% (inactive).

Consider `COc1ccccc1NC(=O)[C@H](COCc1ccccc1)NC(=O)OC(C)(C)C`, for which the activation was 8.44% (inactive).

For the molecule `C/C=C/C(=O)Nc1nnc(C(C)C)s1`, the activation is 11.2% (inactive).

For `COc1ccccc1C(=O)n1nc(-c2ccccc2)nc1N`, the activation is 13.8% (inactive).

For `COc1ccc(CCN2C(=O)C3CC=C(C)CC3C2=O)cc1OC` (stereo not given), the activation was 4.82% (inactive).

For `NS(=O)(=O)c1ccc(Nc2nc(-c3ccccc3)cs2)cc1`, the activation is -18.6% (inactive).

For the molecule `CC(C(=O)Nc1ccc(F)c(F)c1F)N1CCCCCC1` (stereo not given), the activation was 24.8% (inactive).

In the case of `CN(C)c1ccc(NC(=S)N(CCc2ccccc2)C2CC(=O)N(c3c(Cl)cccc3Cl)C2=O)cc1` (stereo not given), the activation is -17.7% (inactive).

With `COc1ccc(NC(=O)CCNC(=O)Cn2ccc3ccccc3c2=O)c(OC)c1`, the activation is 49.9% (active).

For the molecule `CN(C)/C(CN1CCCCC1)=C1\N=C(c2ccccc2)OC1=O`, the activation is 13.1% (inactive).

On to `CCCCOC(=O)Nc1sc2nc(C)cc(C)c2c1-n1cccc1`, for which the activation is -1.73% (inactive).

Take `CCCCNC(=O)CCn1c(=S)[nH]c2cc3c(cc2c1=O)OCO3`: the activation was -3.47% (inactive).

Take `CCN1CCN(Cc2c(O)ccc3c(=O)c(-c4ccc(OC)c(OC)c4)c(C(F)(F)F)oc23)CC1`: the activation was 65.5% (active).

Take `O=C1C(=O)N(c2ccccc2)c2ccccc21`: the activation is -1.05% (inactive).

For the molecule `CCC1(CC)NC(=O)N(CC(=O)OCC(=O)Nc2ccc(C(F)(F)F)cc2)C1=O`, the activation is -31.3% (inactive).

For `Nc1ccc(-c2sc(N)nc2-c2ccccc2)cc1`, the activation was -1.63% (inactive).

With `Cc1cc(Nc2ccccc2)nc(N)n1`, the activation is 19.9% (inactive).

With `CCOC(=O)c1c(NC(=O)CCC(=O)NCc2ccco2)sc2c1CCCC2`, the activation is 1.18% (inactive).

For `COC(=O)c1ccccc1OCC(=O)N1CCN(c2ccc(Cl)cc2)CC1`, the activation is 11.5% (inactive).
